Source: PubChem BioAssay (EPA / NIEHS)
Records with an inconclusive call do not appear. Active and inactive are the calls of the source. Rule for the calls, unless noted: active = hit-call score of the fitted dose curve at least 0.9, where 1 is the maximum; inconclusive = response in the unintended direction; inactive = score below 0.9.

Key:
[1] = ATG_TAL_CIS: Attagene CIS-FACTORIAL HepG2 Assay for human TAL Basal Promoter (AID 2282966; active = hit-call score of the fitted dose curve at least 0.9, where 1 is the maximum; inactive = score below 0.9;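 note: background control endpoint measuring basal TAL promoter reporter mRNA not a specific factor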); conditions: HepG2 Attagene cis-factorial TAL promoter reporter; actives raise or lower the signal
Method in brief: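 After 24 hours of chemical exposure, transfected HepG2 cells yielded RNA that was converted to 6-FAM-labelled, HpaI-digested reporter fragments for capillary electrophoresis. Values derive from bidirectional fitting against DMSO controls.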

[2] = ATG_TGFb_CIS: Attagene CIS-FACTORIAL HepG2 Assay for human Transforming Growth Factor (TGF) (AID 2282967; active = hit-call score of the fitted dose curve at least 0.9, where 1 is the maximum; inactive = score below 0.9); conditions: HepG2 Attagene CIS TGFb reporter, mRNA transcription; actives raise or lower the signal
Method in brief: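 Endogenous TGFB1-linked transcription factor activity read as reporter mRNA via RT-PCR and capillary electrophoresis, 24 h after dosing transiently transfected HepG2 cells. Gain or loss of signal fitted relative to DMSO.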

[3] = target: Nuclear receptor subfamily 1 group I member 3 (Homo sapiens) (UniProt Q14994); test: ATG_CAR_TRANS: Attagene TRANS-FACTORIAL HepG2 Assay for human Constitutive Androstane Receptor (CAR) (AID 2282969); conditions: HepG2 Attagene TRANS-FACTORIAL CAR reporter;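 note: activators raise reporter mRNA above DMSO so AC50 marks induction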
Nuclear receptor subfamily 1 group I member 3 (Homo sapiens), sequence (Q14994 whole entry, looked up, the tested form may be a part): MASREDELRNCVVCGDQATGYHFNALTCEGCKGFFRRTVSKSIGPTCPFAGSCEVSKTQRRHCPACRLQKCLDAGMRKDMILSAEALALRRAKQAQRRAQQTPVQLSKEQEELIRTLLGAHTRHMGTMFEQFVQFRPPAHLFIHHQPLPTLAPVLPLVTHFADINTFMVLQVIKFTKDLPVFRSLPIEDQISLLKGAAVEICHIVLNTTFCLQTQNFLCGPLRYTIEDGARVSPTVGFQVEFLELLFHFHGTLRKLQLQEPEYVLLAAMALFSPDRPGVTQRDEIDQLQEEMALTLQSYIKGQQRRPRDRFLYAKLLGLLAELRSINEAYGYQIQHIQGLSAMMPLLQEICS
Method in brief: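 Transiently transfected HepG2, multiplex TRANS reporters (CAR-Gal4 chimera driving GAL4-UAS reporter). 24 h dosing. Readout: reporter transcript by RT-PCR + capillary electrophoresis, fluorescence intensity; positive direction vs DMSO.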

[4] = target: Estrogen receptor (Homo sapiens) (UniProt P03372); test: ATG_ERa_TRANS: Attagene TRANS-FACTORIAL HepG2 Assay for human Estrogen Receptor alpha (ERa) (AID 2282970); conditions: HepG2 Attagene TRANS ERa GAL4 reporter, mRNA
Method in brief: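 Liver-derived HepG2 cells expressing chimeric nuclear receptor-Gal4 proteins from transient transfection were exposed for 24 hours. Gain of reporter mRNA signal versus DMSO, read by capillary electrophoresis of FAM-labelled PCR products, was recorded.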

[5] = target: X-box-binding protein 1 (Homo sapiens) (UniProt P17861); test: ATG_Xbp1_CIS: Attagene CIS-FACTORIAL HepG2 Assay for human X-box Binding Protein 1 (XBP1) (AID 2282972; active = hit-call score of the fitted dose curve at least 0.9, where 1 is the maximum; inactive = score below 0.9); conditions: HepG2 XBP1 cis-element reporter, Attagene multiplex; actives raise or lower the signal
X-box-binding protein 1 (Homo sapiens), sequence (P17861 whole entry, looked up): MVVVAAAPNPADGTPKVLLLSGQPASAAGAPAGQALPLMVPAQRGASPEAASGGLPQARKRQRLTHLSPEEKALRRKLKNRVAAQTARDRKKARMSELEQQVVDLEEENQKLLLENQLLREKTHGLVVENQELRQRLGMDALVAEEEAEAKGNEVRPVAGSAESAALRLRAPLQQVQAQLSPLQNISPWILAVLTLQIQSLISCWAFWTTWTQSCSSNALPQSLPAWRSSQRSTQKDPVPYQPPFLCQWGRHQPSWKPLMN
Method in brief: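 Changes in reporter transcript abundance, read by RT-PCR and capillary electrophoresis, reflect endogenous transcription factor activity. Transfected HepG2 cells received compound for 24 hours; DMSO defined baseline for bidirectional analysis.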

[6] = ATG_GAL4_TRANS: Attagene TRANS-FACTORIAL HepG2 Assay for GAL4 (Internal Marker) (AID 2282976); conditions: HepG2 Attagene TRANS GAL4 internal marker reporter
Method in brief: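 First, HepG2 cells were transfected with reporter units under GAL4-UAS control. Next, they were treated with chemical for 24 h. Finally, RNA was reverse-transcribed, PCR-amplified, FAM-labelled and resolved by capillary electrophoresis, with induction scored against DMSO.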

[7] = ATG_M_06_TRANS: Attagene TRANS-FACTORIAL HepG2 Assay for M06 Transcription Factor (Internal Marker) (AID 2282983); conditions: HepG2 Attagene TRANS M06 internal marker reporter
Method in brief: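 Background control endpoint: reporter mRNA from transiently transfected HepG2 after 24 h dosing, detected by RT-PCR with capillary electrophoresis fluorescence. Analysed for gain versus DMSO.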

[8] = ATG_M_32_TRANS: Attagene TRANS-FACTORIAL HepG2 Assay for M32 Transcription Factor (Internal Marker) (AID 2282984); conditions: HepG2 Attagene TRANS M32 internal marker reporter
Method in brief: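 Internal-marker readout from a multiplexed transcription reporter panel. HepG2 cells were transfected with GAL4-UAS reporter units, treated 24 hours, and reporter transcript levels determined by fluorescence after RT-PCR and capillary separation.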

[9] = target: Nuclear receptor subfamily 4 group A member 2 (Homo sapiens) (UniProt P43354); test: ATG_NURR1_TRANS: Attagene TRANS-FACTORIAL HepG2 Assay for human Nuclear Receptor Related Protein 1 (NURR1) (AID 2282985); conditions: HepG2 Attagene TRANS reporter, mRNA readout
Nuclear receptor subfamily 4 group A member 2 (Homo sapiens), sequence (P43354 whole entry, looked up): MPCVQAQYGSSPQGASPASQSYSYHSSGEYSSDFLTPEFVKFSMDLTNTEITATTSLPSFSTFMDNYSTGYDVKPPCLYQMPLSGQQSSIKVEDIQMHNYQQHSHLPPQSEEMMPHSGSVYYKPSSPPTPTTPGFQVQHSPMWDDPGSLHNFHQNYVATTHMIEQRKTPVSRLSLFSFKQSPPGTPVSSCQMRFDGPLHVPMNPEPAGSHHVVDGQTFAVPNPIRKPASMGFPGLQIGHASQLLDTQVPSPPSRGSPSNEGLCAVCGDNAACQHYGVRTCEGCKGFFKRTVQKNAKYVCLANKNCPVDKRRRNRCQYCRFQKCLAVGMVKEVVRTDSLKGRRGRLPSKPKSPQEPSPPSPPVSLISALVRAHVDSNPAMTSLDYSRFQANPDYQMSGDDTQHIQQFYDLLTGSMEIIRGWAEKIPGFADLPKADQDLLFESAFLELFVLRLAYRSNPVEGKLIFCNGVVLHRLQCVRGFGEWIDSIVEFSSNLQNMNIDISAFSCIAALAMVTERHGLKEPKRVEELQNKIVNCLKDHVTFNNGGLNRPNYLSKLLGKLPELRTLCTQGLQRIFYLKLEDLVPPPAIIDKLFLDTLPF
Method in brief: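 Endpoint: reporter mRNA increase relative to DMSO. HepG2 cells transfected with reporter units, treated 24 h; RNA processed by RT-PCR, labelling, HpaI digestion and capillary electrophoresis.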

[10] = target: Transcriptional activator Myb (Homo sapiens) (UniProt P10242); test: ATG_Myb_CIS: Attagene CIS-FACTORIAL HepG2 Assay for human Myeloblastosis (Myb) Proto-Oncogene Transcription Factor (AID 2282986; active = hit-call score of the fitted dose curve at least 0.9, where 1 is the maximum; inactive = score below 0.9); conditions: HepG2 Attagene CIS-FACTORIAL Myb reporter transcription; actives raise or lower the signal
Transcriptional activator Myb (Homo sapiens), sequence (P10242 whole entry, looked up): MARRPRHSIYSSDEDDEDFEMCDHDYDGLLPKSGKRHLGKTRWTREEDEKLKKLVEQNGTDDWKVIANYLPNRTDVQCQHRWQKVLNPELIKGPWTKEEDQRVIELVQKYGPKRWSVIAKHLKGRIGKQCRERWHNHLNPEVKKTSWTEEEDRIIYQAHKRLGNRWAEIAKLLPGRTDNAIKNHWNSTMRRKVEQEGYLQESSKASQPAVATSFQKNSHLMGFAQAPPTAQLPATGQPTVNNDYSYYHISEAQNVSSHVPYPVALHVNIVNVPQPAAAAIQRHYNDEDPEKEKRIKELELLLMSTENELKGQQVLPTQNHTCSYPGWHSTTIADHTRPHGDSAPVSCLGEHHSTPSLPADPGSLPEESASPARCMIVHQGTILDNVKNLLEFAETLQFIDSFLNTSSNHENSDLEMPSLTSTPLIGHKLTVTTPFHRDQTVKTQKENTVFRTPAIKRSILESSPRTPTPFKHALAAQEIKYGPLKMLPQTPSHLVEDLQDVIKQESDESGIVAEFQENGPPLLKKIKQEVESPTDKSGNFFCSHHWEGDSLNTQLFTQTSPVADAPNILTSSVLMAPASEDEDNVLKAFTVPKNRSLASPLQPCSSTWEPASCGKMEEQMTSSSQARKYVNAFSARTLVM
Method in brief: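 Reporter transcript levels, quantified by fluorescent RT-PCR and capillary electrophoresis, serve as the read-out. Transfected HepG2 cells carrying cis-promoter reporter units are dosed for 24 hours, and curves are fitted bidirectionally against DMSO controls.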

[11] = target: Nuclear respiratory factor 1 (Homo sapiens) (UniProt Q16656); test: ATG_NRF1_CIS: Attagene CIS-FACTORIAL HepG2 Assay for human Nuclear Respiratory Factor 1 (NRF1) Orphan Gene (AID 2282987; active = hit-call score of the fitted dose curve at least 0.9, where 1 is the maximum; inactive = score below 0.9); conditions: HepG2 NRF1 cis-element reporter, Attagene multiplex; actives raise or lower the signal
Nuclear respiratory factor 1 (Homo sapiens), sequence (Q16656 whole entry, looked up): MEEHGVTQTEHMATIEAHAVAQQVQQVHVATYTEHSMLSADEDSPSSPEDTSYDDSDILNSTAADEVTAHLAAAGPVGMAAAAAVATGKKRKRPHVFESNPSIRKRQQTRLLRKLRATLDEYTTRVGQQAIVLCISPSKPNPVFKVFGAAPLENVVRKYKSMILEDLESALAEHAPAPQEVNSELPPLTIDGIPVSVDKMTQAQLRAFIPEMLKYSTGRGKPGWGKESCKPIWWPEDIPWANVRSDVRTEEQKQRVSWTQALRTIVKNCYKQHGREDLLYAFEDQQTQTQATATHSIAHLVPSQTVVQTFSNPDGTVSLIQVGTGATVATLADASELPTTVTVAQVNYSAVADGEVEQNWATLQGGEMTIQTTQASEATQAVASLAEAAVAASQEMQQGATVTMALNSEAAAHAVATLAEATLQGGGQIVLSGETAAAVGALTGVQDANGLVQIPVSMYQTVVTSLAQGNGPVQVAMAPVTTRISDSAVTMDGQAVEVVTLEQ
Method in brief: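 Multiplexed cis-reporter assay, HepG2 cells, 24 h treatment. Total RNA → oligo(dT) RT → PCR with reporter-specific primers → 6-FAM primer extension → HpaI cut → CE. Bidirectional fit vs DMSO.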

[12] = ATG_VDRE_CIS: Attagene CIS-FACTORIAL HepG2 Assay for human Vitamin D Receptor Element (VDRE) (AID 2282968; active = hit-call score of the fitted dose curve at least 0.9, where 1 is the maximum; inactive = score below 0.9); conditions: HepG2 VDRE cis-reporter transcription, actives raise or lower the signal
Method in brief: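 Compounds were applied for 24 h to HepG2 cells transfected with promoter-regulated reporter units. Total RNA was reverse-transcribed, and reporter amplicons were fluorescently labelled and sized by capillary electrophoresis.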

[13] = target: Oxysterols receptor LXR-beta (Homo sapiens) (UniProt P55055); test: ATG_LXRb_TRANS: Attagene TRANS-FACTORIAL HepG2 Assay for human Liver X Receptor beta (LXRb) (AID 2282981); conditions: HepG2 Attagene TRANS GAL4-LXRb reporter, mRNA
Oxysterols receptor LXR-beta (Homo sapiens), sequence (P55055 whole entry, looked up, the tested form may be a part): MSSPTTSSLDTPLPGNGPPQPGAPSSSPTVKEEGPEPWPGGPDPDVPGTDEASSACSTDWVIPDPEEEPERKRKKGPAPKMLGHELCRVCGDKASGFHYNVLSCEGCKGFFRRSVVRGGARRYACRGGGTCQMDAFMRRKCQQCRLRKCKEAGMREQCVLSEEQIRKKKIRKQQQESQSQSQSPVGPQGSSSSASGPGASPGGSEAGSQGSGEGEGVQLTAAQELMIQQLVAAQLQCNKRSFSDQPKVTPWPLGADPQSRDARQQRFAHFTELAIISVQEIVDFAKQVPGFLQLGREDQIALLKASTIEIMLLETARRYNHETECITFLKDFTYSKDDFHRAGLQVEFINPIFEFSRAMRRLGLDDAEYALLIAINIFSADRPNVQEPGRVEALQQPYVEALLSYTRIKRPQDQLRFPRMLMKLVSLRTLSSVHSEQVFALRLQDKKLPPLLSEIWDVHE
Method in brief: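 Multiplexed reporter assay, HepG2, 24 h dosing. Fluorescence of labelled RT-PCR products after capillary electrophoresis gives transcript level; positive fitting direction relative to DMSO.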

[14] = target: Hepatocyte nuclear factor 4-alpha (Homo sapiens) (UniProt P41235); test: ATG_HNF4a_TRANS: Attagene TRANS-FACTORIAL HepG2 Assay for human Hepatocyte Nuclear Factor 4 alpha (HNF4a) (AID 2282982); conditions: HepG2 HNF4a transactivation reporter, mRNA readout
Hepatocyte nuclear factor 4-alpha (Homo sapiens), sequence (P41235 whole entry, looked up, the tested form may be a part): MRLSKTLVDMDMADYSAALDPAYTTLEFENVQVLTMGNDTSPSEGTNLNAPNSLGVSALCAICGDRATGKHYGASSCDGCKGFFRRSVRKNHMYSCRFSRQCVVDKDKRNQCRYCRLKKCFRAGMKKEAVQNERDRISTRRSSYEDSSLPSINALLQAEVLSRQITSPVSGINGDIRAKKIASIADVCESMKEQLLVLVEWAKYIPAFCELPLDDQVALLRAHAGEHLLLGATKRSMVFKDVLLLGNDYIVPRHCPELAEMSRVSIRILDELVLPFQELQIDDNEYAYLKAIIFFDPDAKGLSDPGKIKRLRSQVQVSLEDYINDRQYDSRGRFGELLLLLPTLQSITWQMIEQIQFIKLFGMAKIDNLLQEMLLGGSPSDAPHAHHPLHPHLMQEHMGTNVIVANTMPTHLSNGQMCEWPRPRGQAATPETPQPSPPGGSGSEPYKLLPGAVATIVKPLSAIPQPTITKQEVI
Method in brief: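 Endpoint reflects transcriptional activation of a GAL4-UAS reporter by an HNF4a-GAL4 chimera in transfected HepG2 cells, 24 h post-dosing. Fluorescence from RT-PCR products separated by capillary electrophoresis; DMSO baseline.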

[15] = ATG_M_19_TRANS: Attagene TRANS-FACTORIAL HepG2 Assay for M19 Transcription Factor (Internal Marker) (AID 2282974); conditions: HepG2 Attagene TRANS-FACTORIAL M19 internal marker reporter
Method in brief: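 Fluorescence of 6-FAM-labelled reporter cDNA fragments, separated by capillary electrophoresis, served as the readout. These derived from HepG2 cells carrying transfected GAL4-UAS reporter units after 24 h dosing, with DMSO as negative control.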

[16] = target: Oxysterols receptor LXR-alpha (Homo sapiens) (UniProt Q13133); test: ATG_LXRa_TRANS: Attagene TRANS-FACTORIAL HepG2 Assay for human Liver X Receptor alpha (LXRa) (AID 2282980); conditions: HepG2 Attagene TRANS reporter, LXRa transactivation
Oxysterols receptor LXR-alpha (Homo sapiens), sequence (Q13133 whole entry, looked up, the tested form may be a part): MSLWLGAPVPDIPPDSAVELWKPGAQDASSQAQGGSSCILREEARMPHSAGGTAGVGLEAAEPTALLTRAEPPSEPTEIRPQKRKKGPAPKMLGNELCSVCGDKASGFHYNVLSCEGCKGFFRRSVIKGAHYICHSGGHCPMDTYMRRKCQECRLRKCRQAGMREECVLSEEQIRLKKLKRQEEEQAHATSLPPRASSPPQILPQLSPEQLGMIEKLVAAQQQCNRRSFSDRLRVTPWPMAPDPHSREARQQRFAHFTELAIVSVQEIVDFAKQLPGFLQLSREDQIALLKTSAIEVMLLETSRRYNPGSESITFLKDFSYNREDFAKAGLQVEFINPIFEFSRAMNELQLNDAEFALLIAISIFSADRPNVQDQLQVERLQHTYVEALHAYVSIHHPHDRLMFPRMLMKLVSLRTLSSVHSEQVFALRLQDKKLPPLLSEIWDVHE
Method in brief: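 Transfect HepG2 with GAL4-UAS multiplex reporter constructs (TRANS format, chimeric receptor-GAL4); treat 24 h; extract RNA, reverse-transcribe, PCR-amplify, FAM-label, HpaI-digest; resolve fragments by capillary electrophoresis. Upward response vs DMSO.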

[17] = target: Glucocorticoid receptor (Homo sapiens) (UniProt P04150); test: ATG_GR_TRANS: Attagene TRANS-FACTORIAL HepG2 Assay for human Glucocorticoid Receptor (GR) (AID 2282978); conditions: HepG2 Attagene TRANS GR reporter, mRNA transcription;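 note: activators score as hits since higher reporter transcript over DMSO is fitted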
Glucocorticoid receptor (Homo sapiens), sequence (P04150 whole entry, looked up, the tested form may be a part): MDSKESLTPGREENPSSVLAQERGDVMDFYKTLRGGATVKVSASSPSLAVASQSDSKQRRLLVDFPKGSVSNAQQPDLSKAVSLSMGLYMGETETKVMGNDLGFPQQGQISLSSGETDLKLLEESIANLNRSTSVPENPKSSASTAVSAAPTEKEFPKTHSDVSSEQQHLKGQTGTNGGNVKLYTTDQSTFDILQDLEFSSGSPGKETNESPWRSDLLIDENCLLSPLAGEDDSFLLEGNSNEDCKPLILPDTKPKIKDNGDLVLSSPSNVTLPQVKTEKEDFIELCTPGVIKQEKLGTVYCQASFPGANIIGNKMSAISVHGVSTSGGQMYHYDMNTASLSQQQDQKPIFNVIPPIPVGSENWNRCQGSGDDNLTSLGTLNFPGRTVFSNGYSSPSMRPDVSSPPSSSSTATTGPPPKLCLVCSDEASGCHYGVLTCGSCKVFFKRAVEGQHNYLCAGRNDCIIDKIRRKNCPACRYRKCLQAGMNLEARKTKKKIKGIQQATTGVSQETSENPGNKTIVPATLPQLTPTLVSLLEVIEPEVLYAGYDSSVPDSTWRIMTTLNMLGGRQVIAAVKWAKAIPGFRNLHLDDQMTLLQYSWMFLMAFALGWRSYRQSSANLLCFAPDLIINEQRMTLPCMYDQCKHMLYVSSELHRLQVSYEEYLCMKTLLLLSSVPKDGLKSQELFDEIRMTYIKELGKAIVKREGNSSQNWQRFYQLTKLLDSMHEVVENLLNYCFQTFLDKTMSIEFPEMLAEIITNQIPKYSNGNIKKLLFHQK
Method in brief: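 Fluorescent capillary-electrophoresis quantitation of reporter mRNA is the readout, taken 24 h after dosing human HepG2 cells carrying transiently transfected GAL4-UAS reporter units activated by chimeric NR-GAL4 fusions; activity scored as induction over DMSO.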

[18] = target: Estrogen-related receptor gamma (Homo sapiens) (UniProt P62508); test: ATG_ERRg_TRANS: Attagene TRANS-FACTORIAL HepG2 Assay for human Estrogen-Related Receptor gamma (ERRg) (AID 2282977); conditions: HepG2 Attagene TRANS reporter, ERRg transactivation;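 note: hits increase reporter signal over DMSO so potencies reflect activators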
Estrogen-related receptor gamma (Homo sapiens), sequence (P62508 whole entry, looked up, the tested form may be a part): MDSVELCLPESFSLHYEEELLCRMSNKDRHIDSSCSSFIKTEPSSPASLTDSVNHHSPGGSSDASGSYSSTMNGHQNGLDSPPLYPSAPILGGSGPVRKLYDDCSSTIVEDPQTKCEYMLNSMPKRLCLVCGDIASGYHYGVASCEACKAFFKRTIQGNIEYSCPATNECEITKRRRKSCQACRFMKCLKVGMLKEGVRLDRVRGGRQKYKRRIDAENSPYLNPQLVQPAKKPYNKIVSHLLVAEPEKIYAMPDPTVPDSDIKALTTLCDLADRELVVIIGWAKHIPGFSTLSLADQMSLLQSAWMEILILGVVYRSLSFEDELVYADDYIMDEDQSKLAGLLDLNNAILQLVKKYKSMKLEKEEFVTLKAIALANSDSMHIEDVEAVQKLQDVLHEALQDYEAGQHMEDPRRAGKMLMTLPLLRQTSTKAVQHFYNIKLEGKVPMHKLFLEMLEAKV
Method in brief: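 Exogenous NR-Gal4 chimera activity measured as reporter transcript induction after 24 h in transiently transfected HepG2 cells. RNA reverse-transcribed, PCR-amplified, 6-FAM-labelled and resolved by capillary electrophoresis; increase over DMSO baseline.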

CC(C)Oc1ccccc1O
outcome [1]: inactive | outcome [2]: inactive | outcome [3]: inactive | outcome [4]: inactive | outcome [5]: inactive | outcome [6]: inactive | outcome [7]: inactive | outcome [8]: inactive | outcome [9]: inactive | outcome [10]: inactive | outcome [11]: inactive

c1cc(C(c2ccc(OCC3CO3)cc2)c2ccc(OCC3CO3)cc2)ccc1OCC1CO1 (centres undefined)
AC50 [1]: 24.2 µM (active) | AC50 [2]: 23.7 µM (active) | AC50 [12]: 10 µM (active) | AC50 [5]: 7.9 µM (active) | outcome [13]: inactive | outcome [14]: inactive | outcome [7]: inactive | outcome [8]: inactive | outcome [9]: inactive | outcome [10]: inactive | AC50 [11]: 24 µM (active)

CCCCCCCCCCCCN
outcome [1]: inactive | outcome [2]: inactive | outcome [3]: inactive | outcome [5]: inactive | outcome [15]: inactive | outcome [6]: inactive | outcome [16]: inactive | outcome [14]: inactive | outcome [7]: inactive | outcome [8]: inactive | outcome [9]: inactive | outcome [10]: inactive

CC[Si](OC(C)=O)(OC(C)=O)OC(C)=O
outcome [1]: inactive | outcome [2]: inactive | AC50 [12]: 33.8 µM (active) | outcome [5]: inactive | outcome [16]: inactive | outcome [14]: inactive | outcome [7]: inactive | outcome [10]: inactive | outcome [11]: inactive

COc1cc(C)cc(O)c1
outcome [1]: inactive | outcome [2]: inactive | outcome [3]: inactive | outcome [5]: inactive | outcome [15]: inactive | outcome [6]: inactive | outcome [17]: inactive | outcome [16]: inactive | outcome [13]: inactive | outcome [8]: inactive | outcome [10]: inactive | outcome [11]: inactive

CCCCCNCCCCC
outcome [1]: inactive | outcome [2]: inactive | outcome [12]: inactive | outcome [6]: inactive | outcome [14]: inactive | outcome [7]: inactive | outcome [10]: inactive | outcome [11]: inactive

COC(C(=O)O)c1ccccc1 (centres undefined)
outcome [1]: inactive | outcome [2]: inactive | outcome [12]: inactive | outcome [5]: inactive | outcome [6]: inactive | outcome [14]: inactive | outcome [7]: inactive | outcome [10]: inactive | outcome [11]: inactive

O=C(O)CCCCC1CCSS1 (centres undefined)
outcome [1]: inactive | outcome [2]: inactive | outcome [12]: inactive | outcome [13]: inactive | outcome [14]: inactive | outcome [7]: inactive | outcome [9]: inactive | outcome [10]: inactive | outcome [11]: inactive

CCCCCCCCCCCCCCCC(=O)OC[C@H](O)[C@H]1OC(=O)C(O)=C1O
AC50 [1]: 100 µM (active) | AC50 [2]: 3.14 µM (active) | AC50 [12]: 37.1 µM (active) | outcome [6]: inactive | outcome [18]: inactive | outcome [13]: inactive | outcome [14]: inactive | outcome [7]: inactive | outcome [8]: inactive | outcome [9]: inactive | outcome [10]: inactive | outcome [11]: inactive

C=C(C)C(=O)NCCCN(C)C
outcome [1]: inactive | outcome [2]: inactive | outcome [12]: inactive | outcome [15]: inactive | outcome [6]: inactive | outcome [13]: inactive | outcome [14]: inactive | outcome [10]: inactive | outcome [11]: inactive

Nc1ccc(S(=O)(=O)O)c(N)c1
outcome [1]: inactive | outcome [2]: inactive | outcome [12]: inactive | outcome [5]: inactive | outcome [16]: inactive | outcome [13]: inactive | outcome [7]: inactive | outcome [9]: inactive | outcome [10]: inactive | outcome [11]: inactive

Cc1ccc(C(=O)O)o1
outcome [1]: inactive | outcome [2]: inactive | outcome [12]: inactive | outcome [5]: inactive | outcome [16]: inactive | outcome [13]: inactive | outcome [14]: inactive | outcome [7]: inactive | outcome [8]: inactive | outcome [9]: inactive | outcome [10]: inactive | outcome [11]: inactive
